Measurements as given in PubChem BioAssay AID1159580 (chemical genetic matrix, 2015).
Screen size: about 5,500 compounds; about 2,000 (36%) were called active. Inconclusive results (about 18%) are left out. No stated cut-off is given here; in the data, active means normalized growth mostly below about 0.91 (no sharp cut-off); inconclusive means no clear call, values can overlap the other calls; inactive means mostly above about 0.92. The list shows a part of the results.

Test: chemical genetic growth profiling, strain panel (AID 1159580);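 further: tested at 20 µM; growth read once vehicle control cultures reached saturation at 30 °C; 1 = growth at the plate median or of vehicle wells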
Settings: growth OD

Measured: normalized growth

NCCC(O)C(=O)NC1CC(N)C(OC2OC(CN)C(O)C(O)C2N)C(OC2OC(CO)C(O)C2O)C1O (stereo unspecified)
inactive: S. cerevisiae deletion strains, locus YAL013W, strain DEP1, stronger effect = lower value 1.04 | S. cerevisiae deletion strains, locus YBR021W, strain FUR4, stronger effect = lower value 0.976 | S. cerevisiae deletion strains, locus YBR229C, strain ROT2, stronger effect = lower value 1 | S. cerevisiae deletion strains, locus YCL029C, strain bik1, stronger effect = lower value 0.994 | S. cerevisiae deletion strains, locus YDL035C, strain GPR1, stronger effect = lower value 0.993 | S. cerevisiae deletion strains, locus YDL074C, strain BRE1, stronger effect = lower value 1.03 | S. cerevisiae deletion strains, locus YDL101C, strain DUN1, stronger effect = lower value 1 | S. cerevisiae deletion strains, locus YDL134C, strain PPH21, stronger effect = lower value 0.999 | S. cerevisiae deletion strains, locus YDL185W, strain tfp1, stronger effect = lower value 0.979 | S. cerevisiae deletion strains, locus YDL192W, strain arf1, stronger effect = lower value 1 | S. cerevisiae deletion strains, locus YDR101C, strain arx1, stronger effect = lower value 1 | S. cerevisiae deletion strains, locus YDR150W, strain NUM1, stronger effect = lower value 0.999 | S. cerevisiae deletion strains, locus YDR162C, strain NBP2, stronger effect = lower value 1.01 | S. cerevisiae deletion strains, locus YDR318W, strain mcm21, stronger effect = lower value 0.992 | S. cerevisiae deletion strains, locus YDR388W, stronger effect = lower value 0.998 | S. cerevisiae deletion strains, locus YDR502C, strain sam2, stronger effect = lower value 1 | S. cerevisiae deletion strains, locus YEL061C, strain CIN8, stronger effect = lower value 1 | S. cerevisiae deletion strains, locus YER110C, stronger effect = lower value 0.988 | S. cerevisiae deletion strains, locus YER155C, strain BEM2, stronger effect = lower value 0.993 | S. cerevisiae deletion strains, locus YER167W, strain BCK2, stronger effect = lower value 0.978 | S. cerevisiae deletion strains, locus YGL078C, strain dbp3, stronger effect = lower value 0.999 | S. cerevisiae deletion strains, locus YGL086W, strain mad1, stronger effect = lower value 0.989 | S. cerevisiae deletion strains, locus YGL248W, strain PDE1, stronger effect = lower value 0.994 | S. cerevisiae deletion strains, locus YGR078C, strain PAC10, stronger effect = lower value 1.01 | S. cerevisiae deletion strains, locus YGR135W, strain pre9, stronger effect = lower value 1.02 | S. cerevisiae deletion strains, locus YGR229C, strain SMI1, stronger effect = lower value 1.02 | S. cerevisiae deletion strains, locus YGR252W, strain gcn5, stronger effect = lower value 0.994 | S. cerevisiae deletion strains, locus YHR030C, strain SLT2, stronger effect = lower value 0.983 | S. cerevisiae deletion strains, locus YHR079C, strain IRE1 (second series), stronger effect = lower value 0.99 | S. cerevisiae deletion strains, locus YHR094C, strain hxt1, stronger effect = lower value 0.989 | S. cerevisiae deletion strains, locus YHR129C, strain ARP1, stronger effect = lower value 0.992 | S. cerevisiae deletion strains, locus YHR200W, strain rpn10, stronger effect = lower value 0.994 | S. cerevisiae deletion strains, locus YIL066C, strain RNR3, stronger effect = lower value 0.999 | S. cerevisiae deletion strains, locus YIL073C, strain SPO22, stronger effect = lower value 0.9 | S. cerevisiae deletion strains, locus YIL125W, strain kgd1, stronger effect = lower value 0.995 | S. cerevisiae deletion strains, locus YIR030C, strain dcg1, stronger effect = lower value 0.993 | S. cerevisiae deletion strains, locus YJL095W, strain BCK1, stronger effect = lower value 1.06 | S. cerevisiae deletion strains, locus YJL134W, strain LCB3, stronger effect = lower value 0.989 | S. cerevisiae deletion strains, locus YJL168C, strain set2, stronger effect = lower value 0.991 | S. cerevisiae deletion strains, locus YJL187C, strain SWE1 (second series), stronger effect = lower value 0.994 | S. cerevisiae deletion strains, locus YJR043C, strain POL32, stronger effect = lower value 1.04 | S. cerevisiae deletion strains, locus YJR075W, strain HOC1, stronger effect = lower value 1.02 | S. cerevisiae deletion strains, locus YKL009W, strain mrt4, stronger effect = lower value 0.978 | S. cerevisiae deletion strains, locus YKL068W, stronger effect = lower value 0.987 | S. cerevisiae deletion strains, locus YKL085W, strain MDH1 (second series), stronger effect = lower value 0.972 | S. cerevisiae deletion strains, locus YKL085W, strain MDH1, stronger effect = lower value 0.972 | S. cerevisiae deletion strains, locus YKL190W, strain CNB1, stronger effect = lower value 0.99 | S. cerevisiae deletion strains, locus YKR001C, strain vps1, stronger effect = lower value 1 | S. cerevisiae deletion strains, locus YLR039C, strain RIC1, stronger effect = lower value 1.02 | S. cerevisiae deletion strains, locus YLR058C, strain SHM2, stronger effect = lower value 0.986 | S. cerevisiae deletion strains, locus YLR102C, strain apc9, stronger effect = lower value 0.989 | S. cerevisiae deletion strains, locus YLR262C, strain YPT6, stronger effect = lower value 0.985 | S. cerevisiae deletion strains, locus YLR268W, strain sec22, stronger effect = lower value 1.02 | S. cerevisiae deletion strains, locus YLR330W, strain CHS5, stronger effect = lower value 0.981 | S. cerevisiae deletion strains, locus YLR342W, strain FKS1 (second series), stronger effect = lower value 0.968 | S. cerevisiae deletion strains, locus YLR371W, strain rom2, stronger effect = lower value 0.978 | S. cerevisiae deletion strains, locus YLR418C, strain cdc73, stronger effect = lower value 1.02 | S. cerevisiae deletion strains, locus YML016C, strain PPZ1, stronger effect = lower value 0.991 | S. cerevisiae deletion strains, locus YML032C, strain rad52, stronger effect = lower value 0.998 | S. cerevisiae deletion strains, locus YML124C, strain tub3, stronger effect = lower value 1 | S. cerevisiae deletion strains, locus YMR078C, strain ctf18, stronger effect = lower value 0.997 | S. cerevisiae deletion strains, locus YMR223W, strain ubp8, stronger effect = lower value 0.995 | S. cerevisiae deletion strains, locus YMR263W, strain SAP30, stronger effect = lower value 1.01 | S. cerevisiae deletion strains, locus YMR307W, strain GAS1, stronger effect = lower value 0.99 | S. cerevisiae deletion strains, locus YNL067W, strain RPL9B, stronger effect = lower value 1.03 | S. cerevisiae deletion strains, locus YNL128W, strain TEP1, stronger effect = lower value 1.02 | S. cerevisiae deletion strains, locus YNL153C, strain GIM3, stronger effect = lower value 1.01 | S. cerevisiae deletion strains, locus YNL233W, strain BNI4, stronger effect = lower value 1 | S. cerevisiae deletion strains, locus YNL250W, strain rad50, stronger effect = lower value 0.991 | S. cerevisiae deletion strains, locus YNL271C, strain bni1, stronger effect = lower value 0.983 | S. cerevisiae deletion strains, locus YNL298W, strain CLA4, stronger effect = lower value 1.01 | S. cerevisiae deletion strains, locus YNL307C, strain MCK1, stronger effect = lower value 0.997 | S. cerevisiae deletion strains, locus YNL322C, strain KRE1, stronger effect = lower value 0.997 | S. cerevisiae deletion strains, locus YNR052C, strain pop2, stronger effect = lower value 0.994 | S. cerevisiae deletion strains, locus YOL006C, strain TOP1, stronger effect = lower value 1.05 | S. cerevisiae deletion strains, locus YOL012C, strain htz1 0.88 | S. cerevisiae deletion strains, locus YOL147C, strain pex11, stronger effect = lower value 0.994 | S. cerevisiae deletion strains, locus YOR061W, strain CKA2, stronger effect = lower value 0.999 | S. cerevisiae deletion strains, locus YOR069W, strain VPS5, stronger effect = lower value 1.01 | S. cerevisiae deletion strains, locus YOR136W, strain idh2, stronger effect = lower value 0.993 | S. cerevisiae deletion strains, locus YOR144C, strain elg1, stronger effect = lower value 0.995 | S. cerevisiae deletion strains, locus YOR184W, strain ser1, stronger effect = lower value 0.982 | S. cerevisiae deletion strains, locus YOR316C, strain cot1, stronger effect = lower value 0.987 | S. cerevisiae deletion strains, locus YPL055C, strain LGE1, stronger effect = lower value 1.04 | S. cerevisiae deletion strains, locus YPL241C, strain CIN2, stronger effect = lower value 1.01 | S. cerevisiae deletion strains, locus YPR119W, strain clb2, stronger effect = lower value 0.993 | S. cerevisiae deletion strains, locus YPR141C, strain kar3, stronger effect = lower value 0.992 | S. cerevisiae deletion strains, locus YPR163C, strain tif3, stronger effect = lower value 1 | S. cerevisiae deletion strains, locus YPR167C, strain met16, stronger effect = lower value 0.994 | S. cerevisiae deletion strains, strain wtn01, stronger effect = lower value 0.993 | S. cerevisiae strains, strain wild type, stronger effect = lower value 0.992
